Pf growth 48h: inhibits P. falciparum growth in the first generation, 48 h; P. falciparum luciferase growth in erythrocytes, 48 h; Potency, µM (doses to about 28.7 µM), without a hit: at the top dose activity change, negative = inhibition, actives largely listed as inhibitors; 5.9% of 310,000 active; AID 504832; further: on the % scale 0 is the no-effect control and ±100 the full control effect
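Luciferase-expressing parasites in RBCs, 2% Hct / 0.1% parasitemia final; RPMI 1640 + 0.5% Albumax; 37 C, 5% CO2, one generation; luminescence read-out, lower signal = inhibition.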
Sm TGR block: inhibitors of Schistosoma mansoni thioredoxin glutathione reductase | Q962Y6 | purified TGR, DTNB reduction, TNB absorbance 405 nm | Potency, µM (highest dose often 114 µM), without a hit: top-dose activity change, negative = inhibition, hits mostly inhibitors | 3% of 360,000 active; further: on the % scale 0 is the no-effect control and ±100 the full control effect; nearly all actives have a fitted effect of over 60% in size
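First, TGR (20 nM dispensed) and NADPH were mixed with compound. Second, a 15 min room-temperature incubation followed. Third, further NADPH and then DTNB were added to start the reaction. Finally, TNB absorbance was monitored kinetically.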
AMA1-RON2 inh: AMA1-RON2 (P. falciparum) interaction inhibition. Potency, µM (top dose mostly 58.2 µM), without a hit: at the highest dose activity change, negative = inhibition, most hits filed as inhibitors. AlphaScreen AMA1-biotinylated RON2 peptide binding. AID 720542. 0.2% of 360,000 active;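 further: 0% = vehicle wells and -100% = peptide control; nearly all actives have a fitted effect of over 45% in size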
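AMA1 (3D7) with his tag at 25 nM final met compounds first, then biotinylated RON2 peptide at 25 nM; detection used donor plus acceptor beads, 10 µg/mL apiece, read by AlphaScreen after 30 min at room temperature.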
NS1 inh: inhibitors of influenza NS1 protein function. Potency, µM (series often up to 46.1 µM), without a hit: at the top dose activity, positive = more growth. 0.4% of 270,000 active. AID 2326; calls by dose curve; further: actives are rising curves; nearly all actives have a fitted effect of over 50% in size
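Growth recovery, yeast-based: influenza A NS1 expressed in S. cerevisiae causes slow growth, and suppressors are detected by OD600. The parent strain without NS1 is used as positive control.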
Pf growth 96h: P. falciparum growth inhibition at 96 hour, primary screen for plastid delayed-death inhibitors; P. falciparum luciferase reporter growth, 96 h; Potency, µM (series often up to 28.7 µM), inactives show top-dose activity change, negative = inhibition, usual class: inhibitors; 6.9% of 320,000 active; AID 504834; further: on the % scale 0 is the no-effect control and ±100 the full control effect
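96 h incubation, 37 C, 5% CO2, of luciferase-reporter P. falciparum-infected RBCs (2% hematocrit, 0.05% parasitemia final) with test compounds; endpoint luminescence.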
Active calls of the source: *; ? = inconclusive; · = no result shown; [ ] = remark or other dose. A selection: hits, their analogues and other compounds. The true share with any hit is near 11%. Unless noted, the call rests on the fitted dose curve; in most records, active means well fitted curve in the direction sought with a large enough effect; inconclusive means small, poorly fitted or top-dose-only effect, or another doubt; inactive means no such curve, though single readings can be large; an effect the other way counts as inactive or inconclusive. Potency means the concentration at half of the fitted maximal effect.

SMILES	Pf growth 48h	Sm TGR block	AMA1-RON2 inh	NS1 inh	Pf growth 96h
O=C(NCc1ccco1)c1cccc2c1C(=O)c1ccc(N3CCCC3)cc1S2(=O)=O	·	·	-0.9%	·	·
CCc1ccc2c(c1)cc(CN(C(=S)Nc1ccc(Cl)cc1)C1CC1)c1nnnn12	2.94µM*	5.9%	8.4%	0.8%	?
CCN(CC)C(=O)Cn1c(=O)n(Cc2ccc(C(=O)NCCc3ccc(OC)c(OC)c3)cc2)c(=O)c2ccccc21	·	-0.5%	·	·	·
CCCCn1c(C(C)NC(=O)CC)nc2ccccc21 (centres undefined)	-7.2%	4.8%	-3.1%	-10.8%	0.5%
Nc1c(C(=O)Nc2ccc(S(=O)(=O)N3CCCC3)cc2)sc2nc3cc4c(cc3cc12)CCC4	1.85µM*	2.0%	0.1%	6.3%	-9.4%
COc1cccc(NC(=O)Nc2ccc(C(C)(C)C)cc2)c1	?	2.9%	3.7%	-42.2%	32.1%
Cc1cc(C(=O)COc2cccnc2[N+](=O)[O-])c(C)n1-c1ccccc1	50.5%	-20.9%	18.6%	8.1%	63.8%
COc1ccc(-n2nnnc2SCC(=O)Nc2cccc(O)c2)cc1	41.5%	-7.8%	-4.0%	15.2%	?
O=C(CCN1CCN(C(c2ccccc2)c2ccccc2)CC1)N/N=C/c1ccc(O)cc1O	?	-7.6%	29.2%	14.8%	5.22µM*
CC(=NCc1ccccc1)c1ccc(O)cc1O	·	·	29.9%	·	·
O=C(CS(=O)(=O)c1cn(Cc2ccccc2Cl)c2ccccc12)N1CCOCC1	-22.1%	-0.8%	-5.1%	-8.5%	31.6%
CC(=O)O/N=C1\C(=O)N(Cc2ccc(C)cc2)c2ccccc21	?	15.8µM*	-10.9%	·	?
COc1cccc2c1CCC1=CC(=O)CCC12C (centres undefined)	·	·	21.9%	·	·
Cc1c(C(=O)Nc2ccc(S(=O)(=O)N(C)C3CCN(C)CC3)cc2)oc2ccccc12	4.65µM*	-15.7%	-10.3%[11.6 µM]	·	?
CCCN(CC(=O)Nc1ccccc1C)C(=O)C1CCN(S(=O)(=O)c2ccccc2C(F)(F)F)CC1	9.28µM*	-0.7%	2.0%	·	?
COc1ccc(-c2csc(NC(=S)NC(=O)c3ccc(S(=O)(=O)N(C)C)cc3)n2)cc1OC	13.1µM*	-26.0%	105.6%	13.2%	?
O=C(c1cccs1)N1CCCc2cc(NS(=O)(=O)c3ccc(F)cc3)ccc21	·	1.5%	·	·	·
S=C(Nc1ccc(Cl)cc1)NC1CC2CCCC(C1)N2C1CCCC1 (centres undefined)	10.4µM*	-22.3%	14.0%	5.3%	11.7µM*
CCN(CC)C(=O)COc1coc(CN2CCN(c3cccc(Cl)c3)CC2)cc1=O	-12.1%	-20.0%	-5.8%	5.6%	8.28µM*
COc1c(O)cc(O)c2c(=O)cc(-c3ccccc3)oc12	·	·	-1.1%	·	·
Cc1cc[n+](CC(=O)c2ccc(NC(=O)c3ccccc3)cc2)cc1	?	6.5%	-0.4%	·	15.5%
C[C@@H]1CN([C@@H](C)CO)S(=O)(=O)c2ccc(Br)cc2O[C@H]1CN(C)C(=O)C1CCOCC1	·	·	6.3%	·	·
CCCCS(=O)(=O)N1CCCC(C(=O)NCC2CCCO2)C1 (centres undefined)	18.6%	-9.2%	6.7%	7.9%	0.0%
CCc1ccc(NC(=O)CC2C(=O)N(c3ccc(OC)cc3)C(=O)N2Cc2cccs2)cc1 (centres undefined)	·	0.9%	·	·	·
COc1ccc(C)cc1S(=O)(=O)N(CC(=O)Nc1cc([N+](=O)[O-])ccc1C)c1ccc(C)c(C)c1	10.4µM*	-3.0%	-4.7%	6.7%	?
SMILES	Pf growth 48h	Sm TGR block	AMA1-RON2 inh	NS1 inh	Pf growth 96h
Cc1cccc(N2C(=O)c3cccc4c(N(C)CCO)ccc(c34)C2=O)c1	?	-15.0%	41.7%	9.4%	5.86µM*
CN(Cc1ccco1)C(=O)C(Cc1ccccc1)NS(=O)(=O)c1ccc2c(c1)CCC(=O)N2 (centres undefined)	·	39.8µM*	-6.1%	-71.6%	68.2%
O=C(CCn1cccn1)N1CCCC(N2CCN(c3cccc(C(F)(F)F)c3)CC2)C1 (centres undefined)	-15.5%	-33.1%	9.2%	11.4%	2.8%
Cc1cc(F)ccc1S(=O)(=O)N1CCCOC1CNC(=O)C(=O)NCc1ccccn1 (centres undefined)	-8.7%	-2.6%	88.4%	4.8%	-3.5%
COc1ccc(C[C@H](N)C(=O)N[C@H]2[C@@H](O)[C@H](n3cnc4c(N(C)C)ncnc43)O[C@@H]2CO)cc1	0.104µM*	-2.0%	26.4%	·	0.165µM*
CCc1ccc(N2C(=O)CC(N3CCN(Cc4ccc5c(c4)OCO5)CC3)C2=O)cc1 (centres undefined)	5.1%	·	-3.5%	5.0%	5.2%
COc1ccc(CNC(=O)CN2C(=O)CSc3ccc(S(=O)(=O)N(C)C)cc32)cc1	·	8.6%	·	·	·
CCOC(=O)C1CCCN(C(=O)c2cccc(S(=O)(=O)N3CC(C)OC(C)C3)c2)C1 (centres undefined)	?	-0.5%	4.2%	-1.2%	?
COc1ccc(-c2csc(NC(=S)NC(=O)c3cccs3)n2)cc1OC	11.7µM*	-19.7%	53.4%	0.9%	?
Cc1cccc(-n2c(SCC(=O)NCc3ccco3)nc3ccccc3c2=O)c1	?	-9.3%	6.2%	-12.2%	-25.4%
CCN(CC)CCn1c2c(c(SCC(=O)Nc3ccc4c(c3)OCCO4)nc1=O)CCCC2	?	?	13.6%	·	2.94µM*
Cc1cccc(C(=O)Nc2ccccc2OCc2cc(=O)n3cc(C)ccc3n2)c1	·	1.4%	·	·	·
CCC(COC(=O)c1cc(OC)c(OC)c(OC)c1)(c1ccccc1)N(C)C (centres undefined)	14.7µM*	-1.1%	-26.5%	6.9%	?
Cc1ccc(NC(=O)CCc2ccc(S(=O)(=O)N3CCOCC3)cc2)c(O)c1	·	·	-5.8%	·	·
CC(C)(C)c1ccc(C(=O)NCC(c2cccs2)S(=O)(=O)c2cccs2)cc1 (centres undefined)	·	35.5µM*	·	·	·
O=C(CSc1nnc(-c2cccnc2)n1Cc1ccccc1)N1CCOCC1	17.8%	0.0%	1.5%	-5.0%	1.85µM*
CC1CC(=S)Nc2ccccc2N1C(=O)Nc1ccccc1 (centres undefined)	3.29µM*	-0.3%	-5.4%	-6.1%	?
COc1ccc2cc(CN(CC3CCCO3)C(=S)Nc3ccccc3)c(=O)[nH]c2c1 (centres undefined)	9.28µM*	-11.6%	-17.7%	9.9%	?
CCOC(=O)N1CCN(C(=O)CSc2nc3c([nH]c4ccccc43)c(=O)n2CCOC)CC1	?	-9.8%	-2.7%	-3.0%	11.7µM*
Cc1nccn1CC(=O)c1ccc(O)c(O)c1	24.9%	-22.8%	72.1%	·	?
CC(C)C(=O)Nc1cc(C(F)(F)F)ccc1N1CCOCC1	?	6.0%	6.7%	-6.3%	80.1%
Cc1ccc(NC(=O)Cn2c(-c3nonc3N)nc3ccccc32)c(Br)c1	·	-0.9%	·	·	·
CC1(C(=O)NS(=O)(=O)c2cccc(OC(F)F)c2)CCN1C(=O)c1ccccc1CCc1ccccc1 (centres undefined)	·	·	1.0%	·	·
Cc1ccc(CSc2nnc(-c3cccc(S(=O)(=O)N4CCOCC4)c3)n2C2CCCC2)cc1	9.28µM*	-7.3%	5.4%	4.2%	8.28µM*

Bioassay records deposited in PubChem by National Center for Advancing Translational Sciences (NCATS).
